Assay results reported in PubChem BioAssay (NCATS).
Results filed as inconclusive are left out. The source made the active and inactive calls. Calls follow the shape of the dose curve; as a rule, active = well fitted inhibition curve with a large enough effect; inconclusive = small, poorly fitted or top-dose-only effect; inactive = flat fitted curve, though single readings scatter.

Test: qHTS for Inhibitors of Plasmodium falciparum (DD2) proliferation (AID 504314);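 as to activity, negative = inhibition: parasite DNA measured by SYBR Green fluorescence after red cell lysis; plate controls were DMSO vehicle for no effect and artemisinin wells for full effect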
Conditions: P. falciparum Dd2 in erythrocytes, SYBR Green growth, 72 h; series mostly up to 6.11 µM; activity, negative = inhibition: at the top concentration
Summary of the method: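 P. falciparum Dd2 is grown in erythrocytes with test compound for 72 h at 37C under 5% CO2. Growth is scored by SYBR Green I fluorescence after detergent lysis, relative to artemisinin (0.29 uM) and DMSO controls.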
Potency is read from the fitted curve at half-maximal effect.

| Compound | activity, negative = inhibition | Potency |
| --- | --- | --- |
| CC(C)CON=C1C[C@@H](O)[C@@H](O)[C@@H]2[C@H]3C(=O)N(Cc4ccc5c(c4)OCO5)C(=O)[C@@H]3CC[C@@H]12 | -11.1% (inactive) |  |
| C[C@H]1Cc2c(COc3ccccc3)nc3c(c2CO1)CN(S(=O)(=O)c1ccc2c(c1)OCCN2C)CC3 | -3.65% [at 1.12 µM] (inactive) |  |
| CC(=O)OC[C@H]1O[C@H](C#Cc2ccccc2)C=C[C@H]1O | 1.17% (inactive) |  |
| COC(=O)CCCC1=CC2=CC(=O)C(C)(OC(=O)c3cccs3)C(=O)C2=CN1C1CCCC1 (stereo not drawn) | -0.45% [at 1.12 µM] (inactive) |  |
| CC(CCC(=O)OC[C@H]1O[C@H](C#Cc2ccccc2)C=C[C@H]1Oc1ccc(C)cc1)=NO[C@@H](C)c1cn([C@H](CO)Cc2ccccc2)nn1 | -7.58% (inactive) |  |
| CCO[C@H](c1cc(OC)cc([N+](=O)[O-])c1OC)[C@H](C)[C@@H](OC)[C@H](C)C=CCC(=O)OC | -8.16% (inactive) |  |
| COC(=O)C1=C[C@@]2(c3ccc(F)cc3[C@@H](OC)[C@@H]2C)[C@@H]2C=C[C@H]1C2 | -6.71% (inactive) |  |
| COc1ccc(N2C=C3C(=O)C(C)(OC(=O)C4CCCC4)C(=O)C=C3C=C2c2ccsc2)cc1 (stereo not drawn) | -0.73% [at 1.12 µM] (inactive) |  |
| COc1ccc(-c2nc3c(c4c2C[C@H](c2ccccc2)OC4)CN(C(=O)c2cc(I)ccc2F)CC3)c(C)c1 | -3.98% [at 1.12 µM] (inactive) |  |
| COCCN1C(=S)NC(c2cccc(F)c2)C(C(=O)OC)=C1C (stereo not drawn) | -6.92% (inactive) |  |
| COC(=O)CC(Oc1c(C)n(C)c2ccccc2c1=O)c1ccccc1 (stereo not drawn) | -10.9% (inactive) |  |
| C[C@H](ON=C1[C@H]2CCn3c(=O)n(-c4ccccc4)c(=O)n3[C@@H]2[C@H](O)[C@@H]2O[C@H]12)c1cn([C@H](CO)Cc2ccccc2)nn1 | 0.304% (inactive) |  |
| C=CC1=C2C=C(C3CC3)N(c3ccc(OC)cc3)C=C2C(=O)C(C)(OC(=O)c2ccco2)C1=O (stereo not drawn) | 0.839% [at 1.12 µM] (inactive) |  |
| C=CCN1C(=O)CC[C@@]23C1=NC(C(=O)OC)=C(C(=O)OC)[C@@H]2N(CC#CC)c1ccccc13 | -12% (inactive) |  |
| CC(=O)OC[C@H]1O[C@@H](ON=CC[C@@H]2C=C[C@@H](OC(C)=O)[C@@H](COC(C)=O)O2)[C@@H](OC(C)=O)[C@@H](OC(C)=O)[C@@H]1OC(C)=O | 3.86% (inactive) |  |
| C[C@H](NC(=O)N1CCc2nc(-c3ccccc3)c3c(c2C1)CO[C@@H](C)C3)c1ccccc1 | 3.91% [at 1.12 µM] (inactive) |  |
| C=CCC(C)(NCc1ccccc1)C(=O)OCC (stereo not drawn) | -10.7% (inactive) |  |

| Compound | activity, negative = inhibition | Potency |
| --- | --- | --- |
| COC(=O)CCC(=O)OC1(C)C(=O)C=C2C=C(C3CC3)N(c3ccc(CO)cc3)C=C2C1=O (stereo not drawn) | -5.46% [at 1.12 µM] (inactive) |  |
| COc1ccc(C(O)C2=CCCC2=O)cc1 (stereo not drawn) | -5.72% (inactive) |  |
| COc1ccc2c(c1)O[C@@H](c1cccc(C(F)(F)F)c1)[C@H](OC(=O)NC1CCCC1)C2=O | -2.34% (inactive) |  |
| C[C@@H]1CC[C@H]2C(=O)N3[C@@H](CC[C@@H](C)[C@@H]3c3ccc(Br)cc3)C(=O)N2[C@@H]1c1ccc(Br)cc1 | -8.54% (inactive) |  |
| COc1cc2c(c(OC)c1)[C@H](C=Cc1ccccc1)[C@@H]([C@H](O)CO)OC2 | -8.23% (inactive) |  |
| CC(C)=CCC12CC3[C@@H](O)C(C(=O)c4ccccc4)(C1=O)C(=O)C(CC=C(C)C)(C2=O)C3(C)C (stereo partly drawn) | -11.9% (inactive) |  |
| C[C@H](NC(=O)N1CCc2nc(COc3ccccc3)c3c(c2C1)CO[C@@H](C)C3)c1ccccc1 | -0.0576% [at 1.12 µM] (inactive) |  |
| COC(=O)C1=C(C)N(Cc2ccccc2)C(=O)NC1c1cccc(F)c1 (stereo not drawn) | -7.62% (inactive) |  |
| C=CC[C@@H]1C=C(C(=O)OC)N(C(=O)C(F)(F)F)[C@@H](c2ccccc2Br)[C@@H]1C | -0.759% (inactive) |  |
| CCOC(=O)C1=CN(CCC=C(C)C)C(=O)NC1c1ccccc1 (stereo not drawn) | -1.21% (inactive) |  |
| COC(=O)CCCC1=CC2=C(c3ccccc3)C(=O)C(C)(OC(=O)C3CCCC3)C(=O)C2=CN1c1ccccc1 (stereo not drawn) |  | inactive |
| C=CCCCN1C(=O)NC(c2ccccc2)C(C(=O)OC)=C1C (stereo not drawn) | -2.43% (inactive) |  |
| CCCCCCCC1=CC2=C(Cl)C(=O)C(C)(OC(C)=O)C(=O)C2=CO1 (stereo not drawn) | -8.08% (inactive) |  |
| C=CC[C@@]1(c2ccc(Br)cc2OC)Oc2ccccc2-c2nccnc21 | -4.76% (inactive) |  |
| CCCCCCCc1cc2c(cn1)C(=O)C(C)(OC(C)=O)C(O)=C2Cl (stereo not drawn) |  | 1890 nM (active) |
| COc1ccc2c(c1)C(=O)[C@H](OC(=O)N[C@H]1CCCc3ccccc31)[C@@H](c1ccc(OC)c(Br)c1)O2 | -13.7% (inactive) |  |
